Assay outcomes deposited in PubChem by The Scripps Research Institute Molecular Screening Center.
Only some compounds are listed: those with a hit (about 2.3% of all), similar ones and a draw of the others.
CHO-K1 Ca ag: counter-screen for M1 agonists: effect in parental CHO-K1 cells. activation, % at 3 µM. 360,000 tested, 0.48% active. Fluo-8 calcium fluorescence; scaled to maximal ATP response, vehicle zero; in the data active = activation above about 15%;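 also: untransfected CHO-K1 host cells lacking M1 receptor as counterscreen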
CHO-K1 Ca antag: counter-screen for M1 antagonists: effect in parental CHO-K1 cells | ATP-induced calcium, Fluo-8 fluorescence | inhibition, % at 3 µM | 360,000 tested, 0.6% active;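 active = inhibition above a per-plate cutoff, the plate's mean sample inhibition plus 3 SD, cut at about 24% in these data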
CHRM1 antagonist: human M1 muscarinic receptor antagonists, primary screen, CHO-K1 cells, Fluo-8 calcium fluorescence, 1536-well; CHO-K1 hM1, ACh EC80 antagonist; inhibition, % at 3 µM; 360,000 tested, 1.3% active; AID 588852, 2011;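 active = percent inhibition above its own plate's cutoff, namely the mean of that plate's compound wells plus 3 SD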;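 also: peak over basal fluorescence ratio during 140 s after agonist addition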
Target sequence (P11229 whole entry, looked up): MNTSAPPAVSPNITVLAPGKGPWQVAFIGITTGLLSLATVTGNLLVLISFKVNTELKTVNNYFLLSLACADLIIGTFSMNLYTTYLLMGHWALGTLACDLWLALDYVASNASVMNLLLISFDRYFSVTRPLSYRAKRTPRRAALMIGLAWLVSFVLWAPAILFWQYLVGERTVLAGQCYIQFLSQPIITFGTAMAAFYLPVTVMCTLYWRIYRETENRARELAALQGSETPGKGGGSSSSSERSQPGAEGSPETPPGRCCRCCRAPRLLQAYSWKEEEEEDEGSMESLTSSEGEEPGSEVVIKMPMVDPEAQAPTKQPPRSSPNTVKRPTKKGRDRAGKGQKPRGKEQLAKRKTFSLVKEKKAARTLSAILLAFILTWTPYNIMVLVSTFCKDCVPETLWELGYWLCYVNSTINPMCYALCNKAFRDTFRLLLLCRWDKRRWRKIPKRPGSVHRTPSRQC
M1 ag: human M1 muscarinic receptor agonists, primary screen, Fluo-8 calcium fluorescence, CHO-K1 cells, HTS. Muscarinic acetylcholine receptor M1 (Homo sapiens), P11229. CHO-K1 hM1, agonist mode; 0% DMSO, 100% acetylcholine EC100. activation, % at 3 µM. 360,000 tested, 0.33% active;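 active = activation above the run's mean compound activation plus 3 SD, cut at about 16% in these data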;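 also: peak over basal fluorescence ratio within a 140 s kinetic read after compound addition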
M1 PAM parental: nonselective calcium activators in parental CHO-K1 cells, primary screen, counter-screen for M1 PAM project, cell-based, Fluo-8 calcium fluorescence, full deck, 1536-well. activation, % at 3 µM. AID 602247, 2012. ATP EC20; 0% at ATP EC20, 100% at ATP max. 360,000 tested, 0.02% active;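 active = activation above the run cutoff, the mean activation of all test compounds plus 3 SD, cut at about 40% in these data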;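 also: peak over basal fluorescence ratio in a 140 s read after ATP addition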
M1 PAM: human M1 muscarinic receptor positive allosteric modulators, primary screen, CHO-K1 cells, Fluo-8 calcium fluorescence, 1536-well | CHO-K1 hM1, ACh EC20; 0% = ACh EC20, 100% = maximal ACh | activation, % at 3 µM | 360,000 tested, 0.088% active; in the data active = activation above about 19%, passing the limit was not always enough
Each line names hits and unclear results; the compound was inactive in the other large screens.

Cc1ccc(S(=O)(=O)N2C[C@H]3n4c(=O)ccc(=O)n4C[C@H](OC(=O)NCc4ccco4)[C@@]3(O)C2)cc1	none
CC1CCC(C(C)C)C(OC(=O)C[n+]2cc(-c3ccc(Cl)cc3)n3c2CCC3)C1 (stereo unspecified)	CHRM1 antagonist 85
COc1cc(C(=S)N2CCOCC2)ccc1OC(=O)c1ccc(Br)cc1	CHO-K1 Ca antag 28, CHRM1 antagonist 47
CCN(CC)CCC12CC(C)OC1=Nc1ccccc1NC2=O (stereo unspecified)	none
Cc1cc(NC(=O)CSc2nnnn2-c2ccccc2C)no1	CHRM1 antagonist 28
Cc1ccc(Cl)cc1N1CCN(C(=O)C2CCN(S(=O)(=O)c3cccnc3)CC2)CC1	none
Cc1ccc(S(=O)(=O)N2CCOC2CNC(=O)C(=O)NCC(C)C)cc1 (stereo unspecified)	M1 PAM 24.4
O=C(Nc1ccc(Cl)cc1)N1CCC(c2nc(-c3cccs3)no2)CC1	none
FC(F)Oc1ccc(NC(=S)NCc2ccccc2)cc1	CHO-K1 Ca antag 27.6
Cc1ccc(NC(=O)Nc2cccc([N+](=O)[O-])c2)cc1F	CHO-K1 Ca ag 15
COc1ccc(C(C)(O)c2nc(-c3ccccc3OC)cs2)cc1 (stereo unspecified)	none
O=C(CCCOc1ccc(Br)cc1)Nc1ccc(S(=O)(=O)N2CCOCC2)cc1	CHRM1 antagonist 31.7
C[C@@H]1CN([C@H](C)CO)C(=O)c2cc(C#CC3CCCCC3)cnc2O[C@H]1CN(C)Cc1cccnc1	CHRM1 antagonist 33.8
C[C@H]1CN(CCc2ccccc2)C(=O)[C@@H]1CC(=O)Nc1ccc(Br)cc1	none
O=C(NCCN1CCCCC1)c1ccco1	none
